Measured values as given in PubChem BioAssay AID463173 (ICCB-Longwood Screening Facility, Harvard Medical School, 2010).
Out of some 52,000 compounds screened, about 4,300 (8.3%) were called active. What follows is part of a selection rich in actives, with near analogues and random picks from the rest. Unmarked numbers belong to inactive results. Cut-off read from the data, not from the text of the source: active = survival mostly below about 52% (no sharp cut-off); inactive = mostly above about 56%.

Tested on: DeltatarO mutant
Test: S. aureus survival, RN4220 and DeltatarO strains – OD600, teichoic acid synthesis inhibitors, primary screen (AID 463173)
Details: S. aureus RN4220 wild type/DeltatarO growth, OD600, 18 h, stronger effect = lower value, screened at 18.75 µg/mL (by protocol)

Row | SMILES | survival
1 | Cc1ccn2c(Nc3ccccc3C)c(-c3ccccn3)nc2c1 | 11% (active)
2 | Cc1cc(Nc2ccc(Br)cc2)n2nc(-c3ccccc3C)nc2n1 | 27% (active)
3 | COc1cc(C(=O)N2CCN(c3ccc(Nc4ccccc4)nn3)CC2)cc(OC)c1OC | 80%
4 | Fc1cc(Br)ccc1Nc1c2c(nc3nc(-c4cccs4)nn13)CCCC2 | 8% (active)
5 | CN(C)S(=O)(=O)Nc1ccc(-c2cn3ccsc3n2)cc1 | 55%
6 | CC1=C(C(=O)Nc2c(C)cc(C)cc2C)C2(CCN(C(C)C)CC2)OC1=O | 112%
7 | COc1ccccc1CNC(=O)NCc1noc2ccc(C)cc12 | 56%
8 | COc1ccc(NC(=O)NC(C)c2c(-n3cccc3)sc(C)c2C)cc1OC (stereo unspecified) | 58%
9 | O=C(CSc1ncc2c(n1)-c1ccccc1N(Cc1ccc(Cl)cc1)S2(=O)=O)c1ccccc1 | 144%
10 | O=C(c1cccc(Cl)c1)n1nc(-c2cccnc2)nc1NCc1ccccc1 | 53%
11 | CCOC(=O)Cc1ccc(NC(=O)N2CCC(CN3CCC(C)CC3)CC2)cc1 | 81%
12 | CCCCN(c1ccccc1)S(=O)(=O)c1cc2c3c(c1)C(C)C(=O)N3CCC2 (stereo unspecified) | 69%
13 | COc1ccc(-c2cc(C(F)(F)F)nc(SCC(=O)N3CCCCC3)n2)cc1OC | 71%
14 | Cc1cccc(C(=O)Nc2sc3c(c2C(=O)N2CCCCC2)CCC(C)C3)c1 (stereo unspecified) | -6% (active)
15 | COc1cccc(NC(=O)Cc2csc(COc3cccc(C)c3)n2)c1 | 72%
16 | COc1ccc(Cl)cc1NC(=O)c1c(NCc2ccc(C)o2)sc2c1CCCC2 | 74%
17 | Cc1ccc(Nc2c(-c3ccsc3)nc3cccc(C)n23)cc1 | 25% (active)
18 | Cc1cc(C)cc(-n2c(SCC(=O)Nc3nnc(C)s3)nc3c([nH]c4ccccc43)c2=O)c1 | 68%
19 | Cc1cccc(Cc2c(C)nc3nc(SCC(=O)NC4CCCCC4)nn3c2C)c1 | 40% (active)
20 | CC1CCc2c(sc(NC(=O)c3ccccc3)c2C(=O)Nc2ccccc2)C1 (stereo unspecified) | 42% (active)
21 | Cc1ccc(Cn2c(SCc3ccc(C(=O)N4CCCCC4)cc3)nc3ccncc32)cc1 | 7% (active)

Row | SMILES | survival
22 | Cc1ccc(S(=O)(=O)NC2(C(F)(F)F)C(=O)Nc3c2c(=O)[nH]c(=O)n3-c2ccccc2)cc1 (stereo unspecified) | 89%
23 | Cc1ccccc1Cn1c(CN2CCN(c3cc(Cl)ccc3C)CC2)nc2c1c(=O)[nH]c(=O)n2C | 106%
24 | COc1ccc(S(=O)(=O)NCCc2cn3ccsc3n2)cc1OC | -1% (active)
25 | CCOc1ccc(NC(=O)CSc2nc3ccccc3nc2N2CCOCC2)cc1 | 87%
26 | CCOC(=O)C1CCCN(C(=O)Cn2ncc3c([nH]c4ccc(C)cc43)c2=O)C1 (stereo unspecified) | 81%
27 | Cc1cc(C)nc(SCCC(=O)N(C)C)n1 | 84%
28 | CCOc1ccc(NC(=O)CC2C(=O)N(c3ccc(C)cc3)C(=O)N2C2CCCCC2)cc1 (stereo unspecified) | 64%
29 | CCC(c1nnnn1CCOC)N1CCN(c2nc3ccccc3s2)CC1 (stereo unspecified) | 87%
30 | COc1cccc(NC(=O)c2ccc(CNS(=O)(=O)c3ccc4c(c3)C(C)(C)C(=O)N4C)cc2)c1 | 51%
31 | Cc1ccc(CNC(=O)c2cc3sccc3n2Cc2ccc(F)cc2)cc1 | 83%
32 | CCCN1CC=C2C(C#N)=C(N)C(C#N)(C#N)C(c3ccc(F)cc3F)C2C1 (stereo unspecified) | 77%
33 | COCCN(Cc1ccco1)C(=O)c1cc2c(=O)[nH]c3ccc(C)cc3c2s1 | 53%
34 | O=C(CCS(=O)(=O)c1cc(Br)cc2c1N(C(=O)C1CC1)CC2)N1CCN(c2cccc(C(F)(F)F)c2)CC1 | 59%
35 | CCN(Cc1ccccc1)Cc1c(O)ccc2oc(C)c(C(=O)Nc3ccccc3C)c12 | 29% (active)
36 | CC(=O)N1CCN(c2ccc(NC(=O)COc3ccc(Cl)c(C)c3)cc2)CC1 | 68%
37 | COc1cc(-c2nc3cc(Cl)ccc3o2)cc(OC)c1OC | 87%
38 | O=C(Nc1ccc(F)cc1F)C1CCN(C(=O)c2cnn(-c3ccccc3)c2-n2cccc2)CC1 | 106%
39 | CCc1ccc(CNC(=O)Cn2nc(C)c3c(C)n(-c4ccc(C)cc4)nc3c2=O)cc1 | 79%
40 | C/C(Cc1ccccc1)=N\NC(=O)c1cc(C(C)(C)C)[nH]n1 | 101%
41 | CC(C)CN1CCc2nc(N3CCN(c4ncccn4)CC3)ncc2C1 | 72%
42 | Cc1cc(C)cc(NC(=O)CN2C(=O)c3ccccc3Sc3ccc(C(=O)N4CCOCC4)cc32)c1 | 89%

Row | SMILES | survival
43 | COc1ccc2oc(=O)cc(CN3CCN(c4ccccc4OC)CC3)c2c1 | 77%
44 | CCc1nn2c(=O)cc(COC(=O)CNC(=O)c3ccccc3)nc2s1 | 123%
45 | O=C(CSc1nc(-c2cccs2)nc2cc(=O)[nH]n12)Nc1cccc(C(F)(F)F)c1 | 94%
46 | O=S(=O)(c1ccccc1)c1nc(-c2ccc(F)cc2)oc1N1CCCCCC1 | 33% (active)
47 | CC(=O)c1ccc(NS(=O)(=O)c2ccc(-c3cc(C)no3)s2)cc1 | 122%
48 | COc1ccc(C2=Nn3c(nc4sc(C(=O)Nc5cccc(C)c5)c(C)c4c3=O)SC2)cc1 | 105%
49 | Cc1ccc(NC(=O)C2CCCN2S(=O)(=O)c2ccc3nc(-c4ccccc4)[nH]c3c2)cc1F (stereo unspecified) | 71%
50 | COC(=O)c1ccccc1NC(=O)c1nc(S(=O)(=O)Cc2ccccc2F)ncc1Cl | 110%
51 | Cc1cc(C)c2nc(C)cc(Nc3cccc(C(=O)O)c3)c2c1 | 70%
52 | Cc1ccc(S(=O)(=O)N=C2SCCCS2)cc1 | 91%
53 | Cc1ccc2c(CC(=O)Nc3c(C(=O)Nc4cccc(Cl)c4)oc4ccccc34)coc2c1C | 62%
54 | COc1ccc(CNC(=O)c2ccc3c(c2)CCN3S(=O)(=O)c2ccccc2)cc1 | 36% (active)
55 | Oc1c(C(c2ccccc2)N2CCC3(CC2)OCCO3)sc2nc(-c3ccco3)nn12 (stereo unspecified) | 69%
56 | CCOC(=O)c1oc2c(c1C)/C(=N/OC(=O)c1ccccc1Cl)CCC2 | 69%
57 | CCCCC(CC)CNC(=O)c1ccc2c(=O)n(Cc3ccc(OC)cc3)c(=O)[nH]c2c1 (stereo unspecified) | 84%
58 | Cc1c(NC(=O)c2ccc(OC(C)C)cc2)cccc1-c1nc2ncccc2o1 | 47%
59 | CCC(C)NC(=O)c1sc2nc3n(c(=O)c2c1C)CCC3 (stereo unspecified) | 93%
60 | Cc1cc(C)cc(NC(=O)c2cnn(-c3ccc(C)c(C)c3)c2C2CCNCC2)c1 | 78%
61 | O=C(NCc1ccc(F)cc1Cl)c1ccc(CSCc2ccccc2Cl)o1 | 54%
